# SKKanGAS inh – SKKanGAS growth inhibition | S. pyogenes SKKanGAS, kanamycin growth, BacTiter-Glo, 6 h | inhibition, % at 7.5 µM | 300,000 tested, 1.3% active;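 active = mean replicate score, as percent of positive control median, at least 50; inconclusive = mean below 50 but one replicate at or above 50; inactive = mean and every replicate below 50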;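 also: strain carries kanamycin resistance gene driven by streptokinase promoter and grows in 40 µg/ml kanamycin; loss of luminescence reflects streptokinase promoter inhibition or plain growth inhibition; 0% = median of DMSO wells and 100% = positive control at its reference dose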
# NR3A LBD binder – NR3A (human) ligand-binding domain modulation | NR3A LBD differential scanning fluorimetry, Tm shift; 0% = protein alone, 100% = glycine-bound protein | Tm shift relative to glycine control, % at 25 µM | 340,000 tested, 2.5% active | AID 1259313;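 active = melting temperature shift of at least 10% of the positive control shift, at one fixed dose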
# Mdm2-MdmX inh – human Mdm2/MdmX binding inhibition; 330,000 tested, 3% active; SaOS-2 split-luciferase Mdm2/MdmX complementation, luminescence; O15151+Q00987; inhibition, % at 8 µM;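 active = inhibition of at least 50% at 8 µM in the primary screen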
# Target sequence (O15151 whole entry, looked up): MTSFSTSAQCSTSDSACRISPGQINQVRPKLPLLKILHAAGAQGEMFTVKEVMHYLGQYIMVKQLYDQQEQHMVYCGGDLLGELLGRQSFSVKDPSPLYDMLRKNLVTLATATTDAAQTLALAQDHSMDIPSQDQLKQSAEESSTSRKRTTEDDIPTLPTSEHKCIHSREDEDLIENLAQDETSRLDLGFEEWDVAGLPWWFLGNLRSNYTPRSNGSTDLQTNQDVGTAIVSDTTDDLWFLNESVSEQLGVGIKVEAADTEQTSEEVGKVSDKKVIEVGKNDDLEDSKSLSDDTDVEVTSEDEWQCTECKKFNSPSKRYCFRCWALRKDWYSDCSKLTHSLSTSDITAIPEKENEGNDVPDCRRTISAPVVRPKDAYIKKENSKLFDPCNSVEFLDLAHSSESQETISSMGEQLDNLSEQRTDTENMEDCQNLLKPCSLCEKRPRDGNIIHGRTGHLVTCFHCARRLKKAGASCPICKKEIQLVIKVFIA
# Target sequence (Q00987 whole entry, looked up): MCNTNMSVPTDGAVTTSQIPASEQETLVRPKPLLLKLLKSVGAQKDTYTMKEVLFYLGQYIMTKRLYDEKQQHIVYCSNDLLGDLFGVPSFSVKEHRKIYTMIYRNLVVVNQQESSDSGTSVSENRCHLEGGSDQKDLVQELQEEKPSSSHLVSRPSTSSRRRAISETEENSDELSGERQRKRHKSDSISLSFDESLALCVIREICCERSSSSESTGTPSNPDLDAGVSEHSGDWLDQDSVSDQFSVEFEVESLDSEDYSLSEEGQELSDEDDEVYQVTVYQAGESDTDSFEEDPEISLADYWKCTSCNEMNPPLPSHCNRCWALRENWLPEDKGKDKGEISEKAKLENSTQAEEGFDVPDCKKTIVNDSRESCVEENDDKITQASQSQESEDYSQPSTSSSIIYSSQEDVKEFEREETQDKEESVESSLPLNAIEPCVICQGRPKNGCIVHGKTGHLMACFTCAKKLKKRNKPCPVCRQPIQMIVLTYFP
# CSC inhib – cancer stem cell inhibition; cancer stem cell-like cells viability, luminescence; inhibition, % at 7.5 µM; 300,000 tested, 1.1% active; in the data active = inhibition above about 75%; inconclusive = no clear call, values can overlap the other calls; tested in HMLE shEcad cells
# Beta cell apopt – blocks beta cell apoptosis. INS-1E cytokine-induced death, ATP luminescence, 48 h; percent of positive-control rescue, neutral wells zero. protection from apoptosis, % (no concentration beside the values). 300,000 tested, 0.8% active. AID 435005;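 active = Every replicate reaches about 75%, or at least half do and their mean reaches it too, limit read from the data; inconclusive = At least half of replicates reach the limit but their mean does not; inactive = Under half of replicates reach the limit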;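 also: 0% = cytokine-treated negative control wells and 100% = positive control rescue; higher means more ATP so stronger rescue from cytokine killing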
# MPTP inh – permeability transition pore inhibition. isolated mouse mitochondria, Ca2+ swelling absorbance, 30 min. inhibition, % at 10 µM. 360,000 tested, 1.4% active;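 active = inhibition of 50% or more, scaled per plate between neutral and stimulator controls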;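 also: 0% = DMSO wells given calcium and 100% = 1 mM EGTA wells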
# Active calls of the source: *; u = inconclusive; x = no result given. In the library only some 6.9% were active in any assay of this set; here they are far more common.
SMILES,SKKanGAS inh,NR3A LBD binder,Mdm2-MdmX inh,CSC inhib,Beta cell apopt,MPTP inh
O=C(O)CNC(=O)c1ccc(NC(=O)/C(=C/c2cccc([N+](=O)[O-])c2)NC(=O)c2ccco2)cc1,-6.3,0.8,3.5,-7.6,-5.5,-1.4
Cc1ccc(Cl)cc1N1CCN(CC(=O)NC2CCCc3ccccc32)CC1 (stereo not drawn),-3.9,10.0*,16.6,78.5*,-3.2,-0.4
CCN1C(=O)/C(=C\c2ccncc2)SC1=Nc1ccc(C)c(C)c1,13.2,13.1*,24.7,84.5*,8.0,0.8
COc1ccccc1C#Cc1ccc2c(=O)c3ccccc3n(C)c2c1,5.5,-5.6,0.4,44.9,4.7,0.4
Cc1cc(Br)c(Cl)cc1NC(=O)CN1C(=O)C2C3CC(c4ccccc4)C(C3)C2C1=O (stereo not drawn),7.0,8.6,16.6,79.7*,1.5,0.9
CCOc1ccccc1C(=O)Nc1nnc(Cc2ccc(OC)c(OC)c2)s1,-1.0,0.2,33.9,-13.7,x,0.9
O=C(Cc1ccc(Cl)cc1)NNC(=S)NC(=O)c1cccs1,81.9*,-0.9,30.8,12.8,62.7,-0.7
O=C(NNc1c(Cl)cccc1Cl)c1cccs1,2.8,-1.3,2.3,-12.5,x,1.0
O=C1CSC(c2ccc([N+](=O)[O-])cc2)N1c1ccccc1 (stereo not drawn),-1.5,0.6,-24.2,-15.3,-7.7,-1.6
FC(F)(F)c1cccc(NC(=S)NNC(=S)Nc2cccc(C(F)(F)F)c2)c1,100.8*,x,43.7,110.5*,96.8*,x
COc1ccc(CNC(=O)CN(c2ccccc2)S(=O)(=O)c2ccccc2[N+](=O)[O-])cc1,0.5,-0.1,3.9,17.8,4.8,-1.4
COc1cc2[nH]c(=O)c(C(=O)NCc3ccccc3Cl)c(O)c2cc1OC,2.0,0.7,-8.4,x,x,0.3
CCN(CC)C(=O)CSc1nc2c(sc(=S)n2-c2ccccc2)c(=O)n1-c1ccccc1OC,-2.0,3.8,-4.5,x,x,1.0
COc1ccccc1C(=O)NNC(=O)CN(C)S(=O)(=O)c1ccc(Cl)cc1,x,x,x,x,x,-0.5
O=C(/C=C/c1cccc([N+](=O)[O-])c1)c1ccc([N+](=O)[O-])o1,86.1*,-19.1,x,42.0,133.5*,-1.5
CC1CN(S(=O)(=O)c2cccc(C(=O)Nc3ccccc3N3CCCC3)c2)CC(C)O1 (stereo not drawn),-11.2,-0.4,24.7,1.0,7.0,0.3
CC(C)C[C@H]1CNC(=S)N1CC1CCCN1C[C@H](CC(C)C)N1C[C@H](Cc2ccc(O)cc2)N(CC2CCCCC2)C1=S (stereo partly drawn),x,11.9*,x,x,x,3.9
COCCNc1nc(NCCN2CCNC2=O)c2sc(-c3ccccc3)cc2n1,x,x,x,x,x,-0.1
COc1cccc(CNC(=O)C2CCN(S(=O)(=O)c3ccc4c(c3)C(C)(C)C(=O)N4C)CC2)c1,x,x,x,x,x,-0.6
COc1ccc(O)c(/C=C2/SC(=S)N(Cc3ccccc3)C2=O)c1,13.2,15.6*,30.6,43.2,-13.0,1.8
CCOC(=O)CN1C(c2ccc(O)cc2)Nc2ccc(Br)cc2C1c1ccccc1 (stereo not drawn),5.3,19.5*,-17.7,-3.3,-6.3,5.0
Cc1ncc(N=Nc2ccccc2Cl)c(-c2ccccc2)n1,30.5,16.8*,34.2,-4.3,-11.7,0.2
Cc1[nH]n(-c2ccccc2)c(=O)c1/C=N/NC(=O)COc1ccccc1[N+](=O)[O-],25.6,-4.9,36.1,12.6,75.8*,1.5
O=C(Nc1ccccc1)Nc1snnc1C(=O)Nc1cccc(O)c1,18.4,24.3*,24.1,x,x,-0.2
Oc1c(Br)cc(Br)cc1CNc1cccc2cccnc12,88.5*,-1.2,25.5,13.9,-14.6,5.9
SMILES,SKKanGAS inh,NR3A LBD binder,Mdm2-MdmX inh,CSC inhib,Beta cell apopt,MPTP inh
C/C(=N\Nc1nc(C)cc(-c2ccccc2)n1)c1ccc(O)cc1,-0.2,-1.4,26.0,-8.3,82.9*,1.1
O=C(Nc1ccccc1)c1ccc(NC(=O)C2CC2)cc1,1.7,15.9*,-55.7,1.3,3.5,-2.2
COc1ccc(Nc2nc(-c3cccs3)nc3ccccc23)cc1,5.9,27.4*,29.0,78.4*,10.7,9.2
COCCNC(=O)/C(C#N)=C/c1ccc(-c2ccc(OC)cc2[N+](=O)[O-])o1,6.9,0.1,42.1,4.5,-1.8,-0.6
COc1cccc(C2C(C(=O)c3cc4ccccc4o3)=C(O)C(=O)N2c2cc(C)on2)c1 (stereo not drawn),15.4,-6.1,11.4,-12.9,1.7,-2.0
Cc1nc(C)c(-c2ccc(SCC(=O)Nc3cccc(Cl)c3C)nn2)s1,-0.5,-0.9,18.6,x,x,1.7
Cc1cc(/C=C2\SC(=O)N(C)C2=O)c(C)n1-c1ccc(O)cc1,87.8*,-1.2,14.8,-5.3,6.3,20.0
